Consider twelve compounds from PubChem BioAssay (NCATS).

Results filed as inconclusive are left out. A number with no mark means an inactive call. The source made the active and inactive calls. Calls follow the shape of the dose curve; as a rule, active = well fitted inhibition curve with a large enough effect; inconclusive = small, poorly fitted or top-dose-only effect; inactive = flat fitted curve, though single readings scatter.
Potency is read from the fitted curve at half-maximal effect.

The first experiment deals with C2A. Description: qHTS profiling for inhibitors of Plasmodium falciparum proliferation (AID 504749). Also: nearly all actives have a fitted effect of over 60% in size.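 As to activity, negative = inhibition: 0% = DMSO vehicle and full inhibition = artemisinin control.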 Conditions: P. falciparum in erythrocytes, SYBR Green DNA, 72 h; series mostly up to 12.8 µM; activity, negative = inhibition: at the top concentration. The method, boiled down: (§1)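 Each compound contacts P. falciparum-infected red blood cells for 72 h at 37 C; lysis buffer (Tris, EDTA, saponin, Triton X, SYBR Green I) is added and fluorescence measured next morning; values normalized to controls.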
As for `CCO[C@H]1O[C@@H]([C@H](COCc2ccccc2)OCc2ccccc2)[C@@H](OCc2ccccc2)[C@H]1O`, the “activity, negative = inhibition” value was -5.17%.

Turning to `COc1cc(N[C@@H](C)CCCN)c2ncccc2c1`, the Potency is 2820 nM (active).

Regarding `C=Cc1c(C)c2cc3nc(cc4[nH]c(cc5nc(cc1[nH]2)C(C)=C5CCC(=O)O)c(CCC(=O)OC)c4C)[C@@]1(C)C3=CC=C(C(=O)OC)[C@H]1C(=O)OC` (tested in a mixture with another compound), the Potency was 14100 nM (active).

Turning to `O=C(OC[C@@H](O)CO)c1ccccc1Nc1ccnc2cc(Cl)ccc12`, the “activity, negative = inhibition” value is -20%.

For `CO[C@]1(NC(=O)[C@H](C(=O)O)c2ccc(O)cc2)C(=O)N2C(C(=O)O)=C(CSc3nnnn3C)CO[C@H]21`, the “activity, negative = inhibition” value was 1.9%.

Regarding `COc1ccc2c(c1)N(C[C@@H](C)CN(C)C)c1ccccc1S2`, the “activity, negative = inhibition” value was -6.05%.

Take `CCC(=O)[C@@]1(C)[C@H](C)C[C@@H]2[C@@H]3CCC4=CC(=O)C=C[C@@]4(C)[C@H]3[C@H](O)C[C@]21C`: the “activity, negative = inhibition” value was 0.251%.

Consider `CCC(C)(C)C(=O)O[C@@H]1C[C@H](C)C=C2C=C[C@H](C)[C@@H](CC[C@H]3C[C@@H](O)CC(=O)O3)[C@H]21`, for which the “activity, negative = inhibition” value is -1.97%.

Take `CCN(CC)[C@@H](C)CN1c2ccccc2Sc2ccccc21`: the “activity, negative = inhibition” value was -24.1%.

As for `CC=C(/C(=C/C)c1ccc(O)cc1)c1ccc(O)cc1`, the “activity, negative = inhibition” value was 0.563%.

Regarding `CC1(C)S[C@@H]2[C@H](NC(=O)[C@@H](N)c3ccccc3)C(=O)N2[C@H]1C(=O)O[C@H]1OC(=O)c2ccccc21`, the “activity, negative = inhibition” value is 9.52%.

For a further experiment, the system named is CP185. Described as above. The settings on record: P. falciparum in erythrocytes, SYBR Green DNA, 72 h; series mostly up to 12.8 µM; activity, negative = inhibition: at the top concentration. The method, boiled down:
as §1
For `CCO[C@H]1O[C@@H]([C@H](COCc2ccccc2)OCc2ccccc2)[C@@H](OCc2ccccc2)[C@H]1O`, the “activity, negative = inhibition” value was -7.63%.

As for `COc1cc(N[C@@H](C)CCCN)c2ncccc2c1`, the Potency was 2000 nM (active).

For the compound `O=C(OC[C@@H](O)CO)c1ccccc1Nc1ccnc2cc(Cl)ccc12`, the “activity, negative = inhibition” value is -8.96%.

With `CO[C@]1(NC(=O)[C@H](C(=O)O)c2ccc(O)cc2)C(=O)N2C(C(=O)O)=C(CSc3nnnn3C)CO[C@H]21`, the “activity, negative = inhibition” value is -0.53%.

As to `COc1ccc2c(c1)N(C[C@@H](C)CN(C)C)c1ccccc1S2`, the “activity, negative = inhibition” value is -12.6%.

Consider `CCC(=O)[C@@]1(C)[C@H](C)C[C@@H]2[C@@H]3CCC4=CC(=O)C=C[C@@]4(C)[C@H]3[C@H](O)C[C@]21C`, for which the “activity, negative = inhibition” value was 4.31%.

For `CCC(C)(C)C(=O)O[C@@H]1C[C@H](C)C=C2C=C[C@H](C)[C@@H](CC[C@H]3C[C@@H](O)CC(=O)O3)[C@H]21`, the “activity, negative = inhibition” value was -6.26%.

With `CCN(CC)[C@@H](C)CN1c2ccccc2Sc2ccccc21`, the “activity, negative = inhibition” value was -27.1%.

Consider `COC(=O)[C@@H]1[C@@H]2C[C@H]3c4[nH]c5cc(OC)ccc5c4CCN3C[C@@H]2C[C@H](OC(=O)/C=C\c2cc(OC)c(OC)c(OC)c2)[C@H]1OC`, for which the “activity, negative = inhibition” value was -28.2%.

Regarding `CC=C(/C(=C/C)c1ccc(O)cc1)c1ccc(O)cc1`, the “activity, negative = inhibition” value was 10.4%.

With `CC1(C)S[C@@H]2[C@H](NC(=O)[C@@H](N)c3ccccc3)C(=O)N2[C@H]1C(=O)O[C@H]1OC(=O)c2ccccc21`, the “activity, negative = inhibition” value was 5.51%.

Another experiment has as its system CP191. The description is as above. The settings on record: P. falciparum in erythrocytes, SYBR Green DNA, 72 h; series mostly up to 12.8 µM; activity, negative = inhibition: at the top concentration. The gist of the method:
as §1
Regarding `CCO[C@H]1O[C@@H]([C@H](COCc2ccccc2)OCc2ccccc2)[C@@H](OCc2ccccc2)[C@H]1O`, the “activity, negative = inhibition” value was -13.8%.

Turning to `COc1cc(N[C@@H](C)CCCN)c2ncccc2c1`, the Potency is 1000 nM (active).

Regarding `C=Cc1c(C)c2cc3nc(cc4[nH]c(cc5nc(cc1[nH]2)C(C)=C5CCC(=O)O)c(CCC(=O)OC)c4C)[C@@]1(C)C3=CC=C(C(=O)OC)[C@H]1C(=O)OC` (tested in a mixture with another compound), the Potency is 11200 nM (active).

Turning to `O=C(OC[C@@H](O)CO)c1ccccc1Nc1ccnc2cc(Cl)ccc12`, the “activity, negative = inhibition” value was -13.8%.

With `CO[C@]1(NC(=O)[C@H](C(=O)O)c2ccc(O)cc2)C(=O)N2C(C(=O)O)=C(CSc3nnnn3C)CO[C@H]21`, the “activity, negative = inhibition” value was 6.32%.

For `COc1ccc2c(c1)N(C[C@@H](C)CN(C)C)c1ccccc1S2`, the “activity, negative = inhibition” value is -24.9%.

Take `CCC(=O)[C@@]1(C)[C@H](C)C[C@@H]2[C@@H]3CCC4=CC(=O)C=C[C@@]4(C)[C@H]3[C@H](O)C[C@]21C`: the “activity, negative = inhibition” value is 0.671%.

As to `CCC(C)(C)C(=O)O[C@@H]1C[C@H](C)C=C2C=C[C@H](C)[C@@H](CC[C@H]3C[C@@H](O)CC(=O)O3)[C@H]21`, the “activity, negative = inhibition” value is -19.9%.

As for `CC=C(/C(=C/C)c1ccc(O)cc1)c1ccc(O)cc1`, the “activity, negative = inhibition” value was 1.14%.

Regarding `CC1(C)S[C@@H]2[C@H](NC(=O)[C@@H](N)c3ccccc3)C(=O)N2[C@H]1C(=O)O[C@H]1OC(=O)c2ccccc21`, the “activity, negative = inhibition” value is -0.223%.

A further experiment deals with CP192. The experiment is described as above. The settings on record: P. falciparum in erythrocytes, SYBR Green DNA, 72 h; series mostly up to 12.8 µM; activity, negative = inhibition: at the top concentration. The gist of the method:
as §1
As to `CCO[C@H]1O[C@@H]([C@H](COCc2ccccc2)OCc2ccccc2)[C@@H](OCc2ccccc2)[C@H]1O`, the “activity, negative = inhibition” value is -18.1%.

Regarding `COc1cc(N[C@@H](C)CCCN)c2ncccc2c1`, the Potency is 2560 nM (active).

Regarding `C=Cc1c(C)c2cc3nc(cc4[nH]c(cc5nc(cc1[nH]2)C(C)=C5CCC(=O)O)c(CCC(=O)OC)c4C)[C@@]1(C)C3=CC=C(C(=O)OC)[C@H]1C(=O)OC` (tested in a mixture with another compound), the “activity, negative = inhibition” value was 7.87% [at 28.7 µM].

For `O=C(OC[C@@H](O)CO)c1ccccc1Nc1ccnc2cc(Cl)ccc12`, the “activity, negative = inhibition” value was -6.22%.

`CO[C@]1(NC(=O)[C@H](C(=O)O)c2ccc(O)cc2)C(=O)N2C(C(=O)O)=C(CSc3nnnn3C)CO[C@H]21`: the “activity, negative = inhibition” value is -0.478%.

For the compound `COc1ccc2c(c1)N(C[C@@H](C)CN(C)C)c1ccccc1S2`, the “activity, negative = inhibition” value is -15.5%.

For the compound `CCC(=O)[C@@]1(C)[C@H](C)C[C@@H]2[C@@H]3CCC4=CC(=O)C=C[C@@]4(C)[C@H]3[C@H](O)C[C@]21C`, the “activity, negative = inhibition” value is -13.2%.

`CCC(C)(C)C(=O)O[C@@H]1C[C@H](C)C=C2C=C[C@H](C)[C@@H](CC[C@H]3C[C@@H](O)CC(=O)O3)[C@H]21`: the “activity, negative = inhibition” value is -0.179%.

For `CCN(CC)[C@@H](C)CN1c2ccccc2Sc2ccccc21`, the “activity, negative = inhibition” value was -10.4%.

On to `CC=C(/C(=C/C)c1ccc(O)cc1)c1ccc(O)cc1`, for which the “activity, negative = inhibition” value is 0.305%.

Take `CC1(C)S[C@@H]2[C@H](NC(=O)[C@@H](N)c3ccccc3)C(=O)N2[C@H]1C(=O)O[C@H]1OC(=O)c2ccccc21`: the “activity, negative = inhibition” value is -14.4%.
